A short description of assay [1]: resazurin metabolic signal in HepG2 cells – cell-based, resazurin fluorescence, 24 h, PK04 Diversity Set, profiling panel (AID 1172). Further: test concentration not given here. The settings on record: HepG2 viability, higher = more signal.
Assay [2] is described as follows: budding yeast growth changes without added modifier – OD600, strain BY4716, 24 h, basal condition, primary screen (AID 1173). The settings on record: S. cerevisiae BY4716 growth, OD600, 24 h; higher = more signal, called active from +8 up or from −8 down.
Assay [3] in a line: viability profiling in MM1S myeloma cells – cell-based, resazurin fluorescence, basal, 24 h, PK04 Diversity Set, profiling panel (AID 1174). Further: test concentration not given here. The settings on record: higher = more signal, called active from +8 up or from −8 down. A general note: Alamar Blue is a resazurin reagent that responds to reducing activity.
Assay [4] deals with Dihydroorotate dehydrogenase (quinone), mitochondrial (Plasmodium falciparum (isolate 3D7)) (UniProt Q08210). The assay is described as follows: inhibition of P. falciparum DHODH – biochemical, C-terminal His tag, absorbance 600 nm, primary screen (AID 1175).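 Further: recombinant parasite enzyme with a five histidine tag at its C terminus; test concentration not given here.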 The settings on record: PfDHODH enzyme, DCIP absorbance 600 nm; higher = more signal, called active from +8 up or from −8 down.
Dihydroorotate dehydrogenase (quinone), mitochondrial (Plasmodium falciparum (isolate 3D7)), sequence (Q08210 whole entry, looked up): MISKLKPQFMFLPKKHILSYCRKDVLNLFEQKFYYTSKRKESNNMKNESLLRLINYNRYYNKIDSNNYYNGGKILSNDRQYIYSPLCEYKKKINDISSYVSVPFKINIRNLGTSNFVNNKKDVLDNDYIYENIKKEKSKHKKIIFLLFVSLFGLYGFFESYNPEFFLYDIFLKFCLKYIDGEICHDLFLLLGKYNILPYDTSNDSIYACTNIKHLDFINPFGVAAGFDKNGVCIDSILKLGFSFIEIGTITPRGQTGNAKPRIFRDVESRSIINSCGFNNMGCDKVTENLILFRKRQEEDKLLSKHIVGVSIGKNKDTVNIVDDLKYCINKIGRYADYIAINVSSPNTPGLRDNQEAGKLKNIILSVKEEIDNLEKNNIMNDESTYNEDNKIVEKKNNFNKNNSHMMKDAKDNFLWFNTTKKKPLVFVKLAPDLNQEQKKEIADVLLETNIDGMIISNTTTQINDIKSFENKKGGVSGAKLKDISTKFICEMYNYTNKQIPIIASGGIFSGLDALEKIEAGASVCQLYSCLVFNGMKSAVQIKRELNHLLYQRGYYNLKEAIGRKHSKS

Assay [5] in a line: inhibition of PAO1 biofilm formation – strain PAO1, LB-PBS medium, absorbance 600 nm, primary screen (AID 1176). Further: test concentration not given here. The settings on record: P. aeruginosa PAO1 growth/biofilm, A600, 12 h; higher = more signal.
The nature of assay [6]: growth modulation of vineyard yeast isolate – strain RM11-1a, OD600, basal, 24 h, primary screen (AID 1177).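 Further: cultures grown under basal conditions with no added stressor; test concentration not given here.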 The settings on record: S. cerevisiae RM11-1a growth, OD600, 24 h; higher = more signal, called active from +8 up or from −8 down.
The nature of assay [7]: growth of efflux-deficient E. coli DRC39 – strain DRC39, OD650, 24 h, E. coli filamentation inducers, primary screen (AID 1178).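 Further: growth measured as culture turbidity by optical density at 650 nm; test concentration not given here.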 The note with it: E. coli DRC39 acrAB, higher = more signal, called active from +8 up or from −8 down.
A short description of assay [8]: growth of efflux-deficient E. coli DRC39 – strain DRC39, OD650, 48 h, E. coli filamentation inducers, primary screen (AID 1179).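 Further: screen aims at cell division blockers that make cells filament.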 The settings on record: E. coli DRC39 delta-acrAB growth, higher = more signal, called active from +8 up or from −8 down.
A short description of assay [9]: viability profiling in RPMI8226 myeloma cells – cell-based, resazurin fluorescence, basal, 24 h, PK04 Diversity Set, profiling panel (AID 1180).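 Further: RPMI8826 multiple myeloma cell line at 5000 cells per well; test concentration not given here.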 The settings on record: higher = more signal.
For assay [10], the target named is E3 ubiquitin-protein ligase XIAP (Homo sapiens) (UniProt P98170). Nature of the assay: small molecules binding XIAP protein – biophysical, small-molecule microarray, fluorescence 635 nm, primary screen (AID 1181).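 Further: score merges 667 nm emission and signal to noise over triplicate slides.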 The note with it: higher = more signal.
E3 ubiquitin-protein ligase XIAP (Homo sapiens), sequence (P98170 whole entry, looked up): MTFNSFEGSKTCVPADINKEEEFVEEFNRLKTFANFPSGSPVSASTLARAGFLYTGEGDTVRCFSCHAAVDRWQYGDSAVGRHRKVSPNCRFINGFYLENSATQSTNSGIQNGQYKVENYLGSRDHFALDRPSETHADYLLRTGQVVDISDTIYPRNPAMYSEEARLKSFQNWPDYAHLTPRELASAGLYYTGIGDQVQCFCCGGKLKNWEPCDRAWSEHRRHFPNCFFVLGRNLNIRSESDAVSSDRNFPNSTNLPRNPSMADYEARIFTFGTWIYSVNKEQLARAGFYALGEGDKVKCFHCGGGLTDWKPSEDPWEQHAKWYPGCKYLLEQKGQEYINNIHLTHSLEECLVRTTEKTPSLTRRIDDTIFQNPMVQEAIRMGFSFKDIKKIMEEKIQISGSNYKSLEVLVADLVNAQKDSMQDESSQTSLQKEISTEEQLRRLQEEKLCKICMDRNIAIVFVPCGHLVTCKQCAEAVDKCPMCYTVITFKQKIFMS

Each structure is given as a SMILES string. Active and inactive are the calls of the source. Unless noted, how the calls were made is not given here.

As for `CCc1cc2c(nc1CC)CCN(CCC(C)=NO[C@H](C)c1cn([C@@H]3COC[C@H]3O)nn1)C2`, the z-score was -0.51 in assay [1]; 0.485 (inactive) in [2]; -1.4 (inactive) in assay [3]; -0.643 (inactive) in assay [5]; 0.431 (inactive) in assay [6]; 0.415 (inactive) in assay [7]. Also, the z-score in [8] is 0.741 (inactive); in assay [9], -0.828. Moreover, the composite z-score is -0.0125 (inactive) in assay [4] and 0.0368 in assay [10].

For `CO[C@H]1COC(=O)CC=C[C@H](C)[C@@H](OC)COC(=O)[C@@H](C)NC(=O)CC=C[C@@H]1C`, the z-score in assay [1] was 0.789; in [2] it was -0.774 (inactive); in assay [3] it was 1.01 (inactive); in assay [5] it was -0.491 (inactive); in assay [6], -0.937 (inactive); in assay [7], 0.0013 (inactive). Also, the z-score is -0.597 (inactive) in assay [8] and 0.808 in assay [9]. Moreover, the figures for the composite z-score in assay [4] and in assay [10] were -0.355 (inactive) and -0.244, respectively.

`CCCNC(=O)OC[C@H]1O[C@H](CCON=C(C)CCN2CCc3nc(CC)c(CC)cc3C2)C=C[C@@H]1Oc1ccc(OC)cc1`: the z-score in [1] is -1.09; in [2], -0.139 (inactive); in [3], -1.45 (inactive); in assay [5], -0.598 (inactive); in assay [6], 0.02 (inactive); in assay [7] it was -1.13 (inactive). Further, the z-score is -1.53 (inactive) in assay [8] and 0.622 in assay [9]. For the same compound, the composite z-score in [4] is 0.358 (inactive); in [10], -0.0559.

Turning to `C=C(C)C(=O)OCC1CN2[C@@H](CC[C@@H](C)[C@@H]2c2ccc(Br)cc2)C(=O)O1` (stereo not given in full), the z-score in assay [1] is 0.679; in assay [2], -0.638 (inactive); in [3], 0.653 (inactive); in assay [5] it was -0.564 (inactive); in [6] it was -0.18 (inactive); in assay [7] it was 0.0293 (inactive). Besides, the z-score is -1.59 (inactive) in [8] and 0.759 in assay [9]. The composite z-score in assay [4] is -0.134 (inactive); in assay [10] it was -0.0899.

Take `CC(C)=NOC[C@@H](C)[C@H](OCc1ccccc1)C(C)C`: the z-score is -0.593 in assay [1]; 0.201 (inactive) in assay [2]; -0.572 (inactive) in assay [3]; -0.115 (inactive) in assay [5]; 0.536 (inactive) in [6]; -0.161 (inactive) in assay [7]. Further, the z-score in assay [8] is -0.339 (inactive); in assay [9] it was 0.887. Further, the composite z-score in assay [4] is 0.444 (inactive); in assay [10], 0.0077.

As to `C[C@@H]1CC[C@H]2C(=O)O[C@@H](COc3ccc(C(C)(C)C)cc3)CN2[C@@H]1c1ccc(Br)cc1`, the z-score is 0.937 in assay [1]; -0.752 (inactive) in [2]; 0.23 (inactive) in [3]; -0.291 (inactive) in [5]; -0.176 (inactive) in assay [6]; 0.095 (inactive) in [7]. The values for the z-score in assay [8] and in [9] were 0.408 (inactive) and 1.06, respectively. The composite z-score in assay [4] was -0.184 (inactive); in assay [10], 0.072.

Turning to `COc1cccc([C@H]2Oc3ccc(OC)cc3C(=NO[C@@H](C)c3cn([C@H](CO)Cc4ccccc4)nn3)[C@@H]2O)c1`, the z-score is -1.02 in assay [1]; -0.0439 (inactive) in assay [2]; -0.162 (inactive) in [3]; -0.102 (inactive) in [5]; -0.0779 (inactive) in assay [6]; -0.712 (inactive) in assay [7]. Moreover, the z-score in assay [8] is -2.86 (inactive); in assay [9], 0.22. Also, the composite z-score is 0.757 (inactive) in assay [4] and -0.0367 in [10].

For the compound `CC(C)CON=C1C[C@@H](O)[C@@H](O)[C@@H]2[C@@H]3C(=O)N(C[C@@H]4CCCO4)C(=O)[C@@H]3CC[C@@H]12`, the z-score in assay [1] was -0.192; in [2], 0.526 (inactive); in [3], 0.22 (inactive); in assay [5] it was 0.152 (inactive); in assay [6] it was -0.541 (inactive); in assay [7], 0.276 (inactive). Besides, the z-score was 0.663 (inactive) in assay [8] and 1.15 in [9]. Further, the composite z-score was -0.223 (inactive) in [4] and -0.266 in assay [10].

Regarding `O=C1[C@H]2[C@H]3[C@H](O)[C@H](O)CC(=NOCc4ccccc4)[C@@H]3CC[C@H]2C(=O)N1C[C@@H]1CCCO1`, the z-score in assay [1] is 0.0577; in assay [2], -0.321 (inactive); in [3] it was 0.161 (inactive); in [5], 0.611 (inactive); in assay [6], -0.447 (inactive); in assay [7], -0.242 (inactive). Also, the z-score in assay [8] is 0.403 (inactive); in [9] it was 0.278. The composite z-score in [4] is -0.0256 (inactive); in [10], -0.211.

For the compound `CCOC(=O)NN=C1C[C@@H](O)[C@@H](O)[C@@H]2[C@@H]3C(=O)N([C@@H](C)c4ccccc4)C(=O)[C@@H]3CC[C@H]12`, the z-score in [1] was 0.384; in [2], 0.448 (inactive); in assay [3] it was -0.495 (inactive); in assay [5], 0.0942 (inactive); in assay [6], -0.362 (inactive); in assay [7] it was -0.212 (inactive). The results for the z-score in [8] and in [9] were -0.102 (inactive) and 0.331, respectively. The figures for the composite z-score in assay [4] and in assay [10] were -0.309 (inactive) and -0.0076, respectively.

Take `CO[C@H]1COC(=O)CC=C[C@H](C)[C@@H](OC)COC(=O)[C@@H](C)COC(=O)CC=C[C@@H]1C`: the z-score is -0.0033 in assay [1]; -1.2 (inactive) in assay [2]; 0.277 (inactive) in [3]; -0.92 (inactive) in assay [5]; -0.288 (inactive) in assay [6]; 0.224 (inactive) in assay [7]. Further, the z-score in assay [8] was -0.979 (inactive); in [9], 0.721. Further, the composite z-score is 0.151 (inactive) in [4] and -0.142 in [10].

`CC(C)CON=C1[C@H]2CCn3c(=O)n(Cc4cc5c(cc4Cl)OCO5)c(=O)n3[C@H]2[C@H](O)[C@@H]2O[C@H]12`: the z-score in assay [1] was -0.274; in [2] it was -0.761 (inactive); in assay [3] it was -0.302 (inactive); in assay [5], -1.4 (inactive); in assay [6], -0.471 (inactive); in assay [7], 0.42 (inactive). The z-score in assay [8] was -1.6 (inactive); in [9], -0.241. Also, the composite z-score is -2.76 (inactive) in [4] and -0.0773 in [10].

As to `COC(=O)[C@H](C)NC(=O)CCC1CC(OC(=O)NCc2ccc3c(c2)OCO3)CC2(CCCC(COC(=O)NCc3cccc(C(F)(F)F)c3)O2)O1` (stereo not given in full), the z-score in assay [1] is -0.443; in assay [2], -0.817 (inactive); in [3] it was 0.374 (inactive); in [5], 0.484 (inactive); in assay [6], -0.476 (inactive); in assay [7], 0.298 (inactive). The z-score in assay [8] is 0.079 (inactive); in assay [9], 0.459. In addition, the composite z-score in assay [4] was -0.303 (inactive); in assay [10], 0.0566.

Values taken from PubChem BioAssay.
